High-throughput results (PubChem BioAssay)
Most compounds without a hit are left out; they make up all but 19% or so of the library.
TDP1 cell noCPT: qHTS for Inhibitors of human tyrosyl-DNA phosphodiesterase 1 (TDP1): qHTS in cells in absence of CPT; DT40 Tdp1-/- hTDP1 cells, no CPT, ATP luminescence, 48 h; Potency, µM (doses to about 46.2 µM), inactives show at the highest dose activity change, negative = growth inhibition, actives largely listed as inhibitors; 420,000 tested, 15% active; AID 686978, 2013; also: potency is read from the fitted curve at half-maximal effect; nearly all actives have a fitted effect of over 55% in size
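Cells were dispensed at 400 per well, compounds added by pin tool, plates incubated ≥48 hr at 37 °C, then CellTiter-Glo added for 30 min at room temperature before luminescence reading. Line: DT40 Tdp1-/- complemented with hTDP1; camptothecin omitted.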
HT1080NT lethal: qHTS for induction of synthetic lethality in tumor cells producing 2HG: qHTS for the HT-1080-NT fibrosarcoma cell line. HT-1080-NT fibrosarcoma viability, CellTiter-Glo ATP luminescence, 48 h. Potency, µM (top dose mostly 46.1 µM), without a hit: at the top dose activity, negative = less viability, usual class: cytotoxic. 360,000 tested, 1.6% active. AID 686970, 2013;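 also: NT is the 2HG producing partner of a matched IDH1 knockdown line; potency is read from the fitted curve at half-maximal effect; 0% = DMSO-treated cells and -100% = media-only wells without cells; nearly all actives have a fitted effect of over 55% in size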
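Compounds were tested in concentration-response format on HT-1080-NT cells for 48 hours at 37 degrees C. Cell viability came from CellTiter-Glo luminescence; curves were classified by r2, response magnitude and activity.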
HT1080 IDH1KD tx: qHTS for induction of synthetic lethality in tumor cells producing 2HG: qHTS for the HT-1080-IDH1KD cell line. HT-1080 IDH1 knockdown viability, ATP luminescence, 48 h. Potency, µM (highest dose often 46.1 µM), for the others: top-dose activity, negative = toxicity, hits mostly cytotoxic. 360,000 tested, 2% active. AID 686971, 2013;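 also: potency is read from the fitted curve at half-maximal effect; 0% = DMSO wells and -100% = cell-free medium wells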
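HT-1080-IDH1KD cells (IDH1 knocked down), 750/well in RPMI with 5% FBS, treated with compound 48 h at 37 degrees C. Viability by CellTiter-Glo luminescence, normalised to DMSO and no-cell wells; concentration-response curves classed.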
DT40 TDP1 CPT: qHTS for Inhibitors of human tyrosyl-DNA phosphodiesterase 1 (TDP1): qHTS in cells in presence of CPT; 420,000 tested, 12% active; Potency, µM (doses to about 46.2 µM), for the others: top-dose activity change, negative = growth inhibition, hits mostly inhibitors; AID 686979, 2013; chicken DT40 Tdp1-/-;hTDP1 cells + 20 nM CPT, ATP luminescence, 48 h; also: potency is read from the fitted curve at half-maximal effect; nearly all actives have a fitted effect of over 55% in size
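Cell growth measured by CellTiter-Glo luminescence after a minimum 48 h, 37 C compound exposure with 20 nM CPT in Tdp1-knockout DT40 cells stably expressing hTDP1, seeded 400/well; qHTS titration format.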
IL1B secr inh: qHTS for Inhibitors of Inflammasome Signaling: IL-1-beta AlphaLISA Primary Screen; THP-1 LPS/ATP IL-1B secretion, AlphaLISA, 16 h; active compounds read low; activity change, % at 57.5 µM; 360,000 tested, 4.7% active; AID 743279, 2014; in the data active = activity change below about -50%; inconclusive = mostly about -30% to -49%
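Secreted IL-1B measured by AlphaLISA bead assay after 16 h compound exposure of THP-1 cells; compounds (final up to 57.5 uM) added 1 h before LPS (250 ng/mL) and ATP (1.25 mM) stimulation; lower signal means less secretion.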
An asterisk follows results filed as active; i = inactive; ? = inconclusive; . = no result shown; [ ] = remark or other dose. Unless noted, calls follow the shape of the dose curve; as a rule, active = well fitted curve in the direction sought with a large enough effect; inconclusive = small, poorly fitted or top-dose-only effect, or another doubt; inactive = no such curve, though single readings can be large; an effect the other way counts as inactive or inconclusive. Unless noted, % is scaled to controls: 0 for no effect and ±100 for the full control effect.

SMILES	TDP1 cell noCPT	HT1080NT lethal	HT1080 IDH1KD tx	DT40 TDP1 CPT	IL1B secr inh
CCOc1ccc(OCC)c(NC(=O)C2CCCN(S(=O)(=O)c3cnc[nH]3)C2)c1 (configuration not stated)	-12%	1%	7%	-16%	-5
Cc1sc2ncnc(N3CCC(C(=O)N(C)CC(=O)Nc4ccc(Cl)c(C(F)(F)F)c4)CC3)c2c1C	15µM*	?	16µM*	?	-55*
Cc1ccc(S(=O)(=O)Cn2nnnc2C(CC(C)C)N2CCN(C3CCCC3)CC2)cc1 (configuration not stated)	?	-29%	-1%	-16%	?
CCOC(=O)c1c(NC(=O)/C=C/c2ccc(Cl)cc2)sc2c1CCC(C)C2 (configuration not stated)	-1%	.	.	11%	.
N#Cc1ccc(C(=O)Nc2nc3ccccc3[nH]2)cc1	?	?	?	4%	-19
O=C(CSc1nc2ccccc2[nH]1)c1ccc(Cl)s1	-1%	5%	6%	-2%	3
CCC(=O)c1ccc(N2CCN(C(=O)c3ccccc3)CC2)c(F)c1	7.3µM*	13%	-4%	18µM*	29
COc1cc(C(=O)NCCSc2ccc(Cl)cc2)cc(OC)c1OC	?	-3%	0%	?	-15
O=C(NC(Cc1c[nH]c2ccccc12)C(=O)NCCCN1CCOCC1)c1cccs1 (configuration not stated)	-8%	-4%	-4%	-6%	6
COc1ccc(/C=N\NC(=O)c2ccccc2Cl)cc1COc1c(F)c(F)c(F)c(F)c1F	-6%	-13%	?	14%	i
NC(=S)NS(=O)(=O)c1ccc(N)cc1	-17%	.	.	-4%	.
COc1cccc2sc(N(CCN(C)C)C(=O)c3ccc(S(=O)(=O)N4CCCC4)cc3)nc12	?	2%	-18%	2%	i
CCCCN(CC)C(=O)Cn1nc(C)c2c(C)n(-c3ccccc3)nc2c1=O	-13%	.	.	-8%	.
COc1ccc(NS(=O)(=O)c2ccc(N3CCCC3)c(NC(=S)Nc3cccc(C)c3C)c2)cc1	9.2µM*	11%	7%	12µM*	?
CCc1ccccc1OCC(=O)Nc1cccc(S(=O)(=O)NCc2ccco2)c1	?	-17%	-18%	18µM*	?
O=C(O)CC(c1ccc(Cl)cc1)n1cccc1 (configuration not stated)	?	10%	11%	-6%	20
Cc1cn2c(=O)cc(COC(=O)c3cccc(NC(=O)c4ccccc4C)c3)nc2s1	-22%	.	.	5%	.
Cc1cccc(CSc2ncc(CO)n2Cc2ccc(F)cc2)c1	16µM*	.	.	21µM*	.
Cc1ccc2nc(/C(C#N)=C/c3ccc(-c4ccccc4C(=O)O)o3)[nH]c2c1	4%	-1%	24%	-2%	-8
COc1ccccc1CNC(=O)c1ccc(-c2ccccc2)cc1	-18%	-14%	0%	12%	0
CC(=O)Nc1ccc(NC(=O)COC(=O)c2c(C)nn(-c3ccccc3)c2C)cc1	?	-3%	-1%	?	-2
CCCCCCC(=O)Nc1nc(C)c(-c2csc(Nc3ccccc3OC)n2)s1	21µM*	-6%	-14%	?	-1
O=C(Nc1ccc(OC(F)F)cc1)c1cc[n+]([O-])cc1	-25%	-2%	11%	9%	18
COc1ccccc1CN(Cc1c(Cl)cccc1Cl)S(=O)(=O)c1ccc(Br)cc1	21µM*	.	.	16µM*	.
CC[n+]1ccc(/C=C/c2c[nH]c3ccccc23)cc1	2.1µM*	?	-28%	2.3µM*	0
SMILES	TDP1 cell noCPT	HT1080NT lethal	HT1080 IDH1KD tx	DT40 TDP1 CPT	IL1B secr inh
COc1ccc(Cl)cc1S(=O)(=O)NC(C)C(=O)NCCCn1ccnc1 (configuration not stated)	-15%	-9%	1%	-3%	7
COc1ccc(OC)c(NC(=O)c2ccccc2N(C)S(=O)(=O)c2ccc(C)cc2)c1	?	-3%	-1%	?	-27
O=C(COc1ccccc1[N+](=O)[O-])Nc1ccc(-c2nc3ccccc3s2)cc1	21µM*	.	.	21µM*	.
COc1cc(-c2cc(-c3nnco3)c3ccccc3n2)cc(OC)c1OC	7.3µM*	-16%	-17%	?	?
COc1cc(C(=O)Nc2nc3ccccc3[nH]2)ccc1OC(F)F	15µM*	?	?	21µM*	-20
Cc1nc(CCN2C(=O)c3ccccc3C2=O)n[nH]1	23µM*	9%	5%	?	-4
CCc1nn(CC(=O)N2CCCCC2)c(=O)c2cc3occc3n12	-2%	.	.	-13%	.
COc1ccc(S(=O)(=O)N2CCCCC2)cc1NC(=O)c1cccc(S(=O)(=O)N2CCOCC2)c1	?	3%	6%	?	0
Cc1c(C)n(C)c2ccc(C(=O)NCCc3ccco3)cc12	16µM*	0%	1%	?	?
CCOC(=O)C1CCN(C(=O)c2ccc(N(C)S(=O)(=O)c3ccc(OC)cc3)cc2)CC1	?	8%	-2%	?	-3
CS(=O)(=O)c1ccc(-c2nnc(NC(=O)c3cccc(N4C(=O)CCC4=O)c3)o2)cc1	-1%	20%	8%	20%	9
CN(C)CCN(C(=O)c1ccc2c(c1)CCCC2)c1nc2cc3c(cc2s1)OCCO3	29µM*	1%	1%	?	-58*
CN(c1ccccc1)S(=O)(=O)c1ccc(Cl)c(C(=O)Nc2nc3ccccc3[nH]2)c1	15µM*	-21%	?	15µM*	?
CCOc1ccc(-n2c(=O)c3sc4ccccc4c3n(Cc3ccc(F)cc3)c2=O)cc1	?	.	.	-5%	.
CCCNC(=O)c1cc2n(n1)CCCN(Cc1ccc(C)cc1)C2=O	-12%	.	.	-17%	.
CCCc1c(C(=O)N/N=C(\C)c2cc(C)sc2C)nnn1-c1nonc1N	18µM*	-2%	-4%	?	-19
COc1ccc(S(=O)(=O)NNC(=O)C2COc3ccccc3O2)cc1[N+](=O)[O-] (configuration not stated)	-16%	10%	9%	-7%	-15
C=CCOc1ccc(/C=N/Nc2ccccn2)cc1OC	26µM*	-3%	-14%	-28%	-11
